In the library only some 2.9% were active in any assay of this set; here they are far more common.
MRP resist rev: compounds reversing MRP-mediated drug resistance | H69AR cells + 2 uM doxorubicin, CellTiter-Glo, 72 h | differential viability (reversal), % at 10 µM | 0.04% of 85,000 active;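 active = viability drop by adding the cancer drug above about 55%, with treated viability meeting a 40% cutoff, limit read from the data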;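 also: viability without doxorubicin minus viability with 2 µM doxorubicin for each compound; larger differential means the compound sensitizes cells more to doxorubicin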
ERb coact inh: blocks coactivator binding to human estrogen receptor beta. 1.3% of 86,000 active. inhibition, % at 25.6 µM. TR-FRET ER-beta LBD / SRC1-Cy5 peptide binding; receptor agonist-loaded with 1 µM estradiol. Q92731;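 active = compounds whose percent inhibition of the receptor-coactivator binding signal exceeds about 50% in the single-dose screen, limit read from the data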;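 also: 0% = receptor plus peptide wells without compound and 100% = peptide-only wells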
Target sequence (Q92731 whole entry, looked up, the tested form may be a part): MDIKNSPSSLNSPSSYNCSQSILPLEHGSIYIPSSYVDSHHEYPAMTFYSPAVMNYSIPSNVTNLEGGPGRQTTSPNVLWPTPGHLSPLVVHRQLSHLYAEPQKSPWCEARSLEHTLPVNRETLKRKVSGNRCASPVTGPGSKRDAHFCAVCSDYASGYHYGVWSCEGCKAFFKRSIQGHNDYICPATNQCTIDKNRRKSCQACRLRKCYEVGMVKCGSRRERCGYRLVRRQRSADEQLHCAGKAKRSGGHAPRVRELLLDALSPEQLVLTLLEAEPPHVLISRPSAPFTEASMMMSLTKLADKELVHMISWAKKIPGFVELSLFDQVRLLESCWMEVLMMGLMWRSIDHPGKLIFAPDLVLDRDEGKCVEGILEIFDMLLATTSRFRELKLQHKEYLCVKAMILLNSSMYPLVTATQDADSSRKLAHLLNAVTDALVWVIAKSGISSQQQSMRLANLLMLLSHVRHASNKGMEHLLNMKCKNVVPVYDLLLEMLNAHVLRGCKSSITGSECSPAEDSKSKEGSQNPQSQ
MRP1 act: activators of MRP-1; AID 799; viability increase, % at 10 µM; 0.61% of 140,000 active; H69AR cells + doxorubicin, viability rescue, CellTiter-Glo;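 active = viability gain under doxorubicin at or above a set limit, the compound median plus 3 SD, cut at about 4.7% in these data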;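 also: MRP-1 overexpressing cells given doxorubicin 25 µM after compound pretreatment; 18-22 h compound pretreatment then 72 h with doxorubicin before readout; 0% = doxorubicin-only wells and 100% = vehicle-treated cells without doxorubicin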
Smad3 inh: blocks human Smad3 binding to FoxH1 peptide. P84022. TR-FRET Smad3/Dy647-FoxH1 peptide binding, europium anti-His. inhibition, % at 25 µM. 0.29% of 88,000 active. AID 630;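 active = compounds that reduce the energy-transfer binding signal between the protein and its labelled peptide by more than half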;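 also: 0% = Smad3 plus labelled peptide maximal FRET and 100% = peptide-only background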
ERa SRC1 inh: blocks coactivator binding to human estrogen receptor alpha; P03372; TR-FRET ER-alpha LBD / SRC-1 peptide, estradiol-bound; inhibition, % at 25.6 µM; 1.7% of 86,000 active; in the data active = inhibition above about 50%;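 also: 0% = receptor plus peptide control and 100% = peptide only without receptor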
ERa SRC1 pot: enhances coactivator binding to human estrogen receptor alpha; P03372; TR-FRET ERalpha-LBD/SRC-Cy5 coactivator binding, 2 h; 100 = basal binding, no effect; coactivator binding (% of control), % at 25.6 µM; 1.3% of 86,000 active; AID 639; in the data active = activity above about 200%;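 also: binding measured in presence of low estradiol as agonist stimulus; 0% = peptide alone without receptor and 100% = receptor with peptide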
* hit, by the source's call; nt = no result given; [ ] = dose if it differs, or a comment.

SMILES | MRP resist rev | ERb coact inh | MRP1 act | Smad3 inh | ERa SRC1 inh | ERa SRC1 pot
Cc1ccccc1NC(=O)CSc1nc(N)c(C#N)c(-c2cccs2)c1C#N | -16 | 51*[fluorescence artefact?] | -2 | 29 | 29 | 319*[fluorescence artefact?]
N#CC1=C(N)OC2=C(CC/C2=C\c2ccc(F)cc2)C1c1ccc(F)cc1 (centres undefined) | nt | nt | -5 | nt | nt | nt
CCOC(=O)/C=C1\SCC(=O)N1Cc1nnc(-c2ccccc2Br)o1 | -6 | 42 | -2 | -5 | 59*[fluorescence artefact?] | 59
O=C(NN=C1CCCC1)C(=O)Nc1cccc(C(F)(F)F)c1 | nt | nt | 2 | nt | nt | nt
CC1(C)Cc2c(sc3c2c2ncnn2c2nnc(SCC(=O)NCc4ccco4)n32)CO1 | 18 | 74*[fluorescence artefact?] | -2 | 11 | -2 | 116
O=C(Nc1ccc(N2CCCC2)cc1)c1ccc(Br)o1 | 6 | 68*[fluorescence artefact?] | 0 | -16 | 59*[fluorescence artefact?] | 58
CCn1c(=O)cc(C(=O)OC)sc1=Nc1ccc(F)c(F)c1 | 0 | 95*[fluorescence artefact?] | -2 | 3 | -8 | 82
COc1ccc(NC(=O)CSc2nc3c(cc2C#N)CN(C)CC3)cc1 | 7 | 56* | 1 | 4 | 93*[fluorescence artefact?] | 34
NC(=O)c1ccsc1NC(=O)COC(=O)C1CCCN1C(=O)c1cccs1 (centres undefined) | 13 | 68*[fluorescence artefact?] | -4 | 2 | 53*[fluorescence artefact?] | 44
Cc1nnc(SCc2nnc(-c3ccccc3Br)o2)n1-c1ccccc1 | 5 | 28 | -1 | 2 | 44 | 78
C[C@@H]1CC[C@H]2[C@H](C)[C@@H]3[C@@H](C[C@H]4[C@H]5CC=C6C[C@@H](O)CC[C@]6(C)[C@@H]5C[C@@H](O)[C@]34C)N2C1 | nt | nt | nt | -2 | nt | nt
COc1cc(/C=N/NC(=S)NCCN2CCOCC2)ccc1O | nt | nt | 1 | nt | nt | nt
CCN(Cc1ccccc1)S(=O)(=O)c1ccc(S(=O)(=O)N2CCN(CCC#N)CC2)cc1 | -4 | -15 | -3 | 2 | -7 | 142
c1cc(-c2nc3ccccc3o2)nc(-c2nc3ccccc3o2)c1 | -3 | 29 | nt | 8 | 12 | 248*
Cc1ccc(-n2c(SCC(N)=O)nnc2-c2cccnc2)c(C)c1 | -2 | -7 | -3 | 7 | -4 | 101
Nc1ncnc2c1ncn2[C@H]1O[C@@H](CO)[C@H](O)[C@H]1N | nt | nt | nt | -12 | nt | nt
C=CCn1c(COc2ccc(Cl)cc2)nnc1SCC(=O)N1CC(=O)Nc2ccccc21 | 16 | -3 | 4.7* | -4 | -3 | 107
CCSc1nnc(Cc2cc(=O)[nH]c(=O)[nH]2)n1-c1cc(C)ccc1C | -8 | 70* | -3 | 4 | 2 | 131
NC(N)=N/N=C/c1ccc(C2CCNCC2)cc1 | nt | nt | nt | 50 | nt | nt
CC(C)N(CC(=O)O)CC(=O)O | nt | nt | nt | 1 | nt | nt
O=C(O)/C(Cc1cn[nH]n1)=N\O | nt | nt | nt | -4 | nt | nt
Cc1c(C(=O)NCC(C)C)sc2nc(-c3ccc(F)cc3)cn12 | 16 | 3 | -1 | -3 | 4 | 109
N#Cc1cc2c(nc1SCc1ccc(Cl)cc1)CCCC2 | 7 | -23 | 6.8* | 1 | -15 | 105
CCOC(=O)C1=C(c2ccccc2)N2CCN=C2S1 | -10 | -10 | nt | 1 | -10 | 424*[fluorescence artefact?]
C/C(=N\O)c1ccc2cc(Br)c3ccccc3c2c1 | nt | nt | nt | 12 | nt | nt
SMILES | MRP resist rev | ERb coact inh | MRP1 act | Smad3 inh | ERa SRC1 inh | ERa SRC1 pot
C=CCn1c(SCc2ccc(C(=O)Nc3ccccc3)cc2)nnc1-c1ccccc1 | nt | nt | -1 | nt | nt | nt
COc1ccc(C2SCC(C(=O)NCc3ccc(F)cc3)N2C(C)=O)cc1 (centres undefined) | 9 | 7 | -2 | -5 | -7 | 513*[fluorescence artefact?]
O=C(Nc1cccc(NC(=O)c2ccc(Br)o2)n1)c1ccc(Br)o1 | -2 | 22 | 3 | -50 | 30 | 258*[fluorescence artefact?]
O=C1c2ccccc2-c2ccc(N=[N+]([O-])c3ccc4c(c3)C(=O)c3ccccc3-4)cc21 | nt | nt | nt | 3 | nt | nt
Cc1conc1NC(c1cccs1)c1ccc2cccnc2c1O (centres undefined) | -5 | 46 | -5 | 0 | 57*[fluorescence artefact?] | 66
CCOC(=O)N1CCN(c2nc(-c3ccco3)cc(C(F)(F)F)n2)CC1 | 5 | -4 | -1 | 13 | 0 | 85
COc1ccc(C(=O)CSc2nnc(-c3ccc(C)cc3)o2)cc1 | 3 | 24 | -3 | 12 | 51*[fluorescence artefact?] | 99
Cc1ccc(C2CC(=O)Oc3cc(O)ccc32)cc1 (centres undefined) | nt | nt | -1 | nt | nt | nt
CCc1ccc(N(CC(=O)Nc2ccccc2C(=O)N2CCOCC2)S(C)(=O)=O)cc1 | nt | nt | 0 | nt | nt | nt
CCn1c(SCC(=O)N2CCN(c3ccc(Cl)cc3)CC2)nc2ccccc2c1=O | 8 | -9 | -1 | -7 | 4 | 107
O=C(c1noc2c1CCCCC2)N1CCN(C(c2ccccc2)c2ccccc2)CC1 | -7 | -2 | nt | 0 | -1 | 114
COCCN(CCOC)C(=O)c1c[nH]c2ccc(S(=O)(=O)N(C)c3ccc(F)cc3)cc2c1=O | 7 | 17 | -2 | 8 | 53*[fluorescence artefact?] | 52
COc1ccc(-c2cc(-c3nnc(-c4ccncc4)o3)c3ccccc3n2)cc1 | nt | nt | -2 | nt | nt | nt
COc1ccccc1C(=O)Nc1c2c(nn1-c1cccc(C)c1C)CS(=O)(=O)C2 | 8 | -6 | -1 | 3 | 32 | 410*[fluorescence artefact?]
Fc1ccccc1CSc1ncnc2c1oc1ccccc12 | 21 | 31 | -3 | 4 | 28 | 213*[fluorescence artefact?]
Cc1ccc(NC(=O)c2cnc3scc(C)n3c2=O)c(C)c1 | -2 | 39 | nt | -13 | 50*[fluorescence artefact?] | 220*
O=C(O)c1cc2sccc2s1 | -13 | 59* | 0 | 0 | 1 | 107
COc1ccc(-c2nn[nH]n2)cc1OC | 6 | 2 | -1 | -7 | -4 | 97
COc1ccc(C(=O)Nc2sc3c(c2C(=O)NCc2ccco2)CCCC3)cc1OC | 1 | 11 | -1 | 1 | 10 | 228*
O=C(CSc1nc(Nc2ccccc2)nc(N2CCOCC2)n1)N1CCCC1 | -18 | -3 | 0 | 4 | -7 | 92
O=C(CCN1C(=O)/C(=C/c2ccc(F)cc2)SC1=S)NNC(=O)c1cccnc1 | nt | nt | 4 | nt | nt | nt
Cn1c(C(=O)NC2CCCCCC2)cc2c(=O)n(C)c3ccccc3c21 | -1 | 28 | 0 | 0 | 23 | 223*[fluorescence artefact?]
C[C@H](C(=O)c1ccncc1)c1ccccn1 | nt | nt | nt | 0 | nt | nt
Cc1cc(C(=O)CSc2nnc(-c3ccc(F)cc3)o2)c(C)n1CC1CCCO1 (centres undefined) | 2 | 15 | -1 | -38 | 41 | 229*[fluorescence artefact?]
C=CCn1c(SCC(=O)NC(=O)NCc2ccco2)nc2sc(CC)cc2c1=O | -12 | 65* | -2 | 3 | 74* | 47
CCc1nnc(NC(=O)C2CCCN2S(=O)(=O)c2ccc(C)cc2)s1 (centres undefined) | -12 | 15 | 6.8* | 14 | -7 | 92
COc1ccc(-c2nnc(SCC(=O)N3CCCC3)o2)cc1OC | 6 | -28 | nt | 7 | -22 | 119
CCCn1c(SCC(=O)NC(=O)NCc2ccco2)n[nH]c1=O | -2 | 63*[fluorescence artefact?] | -2 | -1 | 74*[fluorescence artefact?] | 62
N#Cc1c(-c2ccccc2)[nH]c(=S)[nH]c1=O | 23 | -1 | 4.7* | -5 | -1 | 94
O/N=C/c1ccc(OCC(O)COc2ccc(/C=N/O)cc2)cc1 | -1 | -17 | -2 | 1 | -28 | 122
